Bioassay records as filed in PubChem BioAssay.
The list is not random: actives were taken first. Their share in the collection is about 5.7%.
ssDAF12 agonist = S. stercoralis DAF-12 activation, primary screen | AID 652126 | HEK293 ssDAF-12/GRIP1 lit1-tk-luc reporter, luminescence; % of 3 µM dafachronic acid response | hit rate 1% among 370,000 | activation, % at 6.8 µM;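 active = activation above the mean over all tested compounds plus 3 SD, cut at about 0.9% in these data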
DAX1 inh-1 = inhibitors of human orphan nuclear receptor DAX1 (NR0B1); inhibition, % at 6.75 µM; HEK293 Gal4-DAX1 luciferase reporter, luminescence; hit rate 0.99% among 340,000; P51843;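 active = inhibition above the mean over all tested compounds plus 3 SD, cut at about 4.2% in these data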;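 note: inhibition shows as a rise in luminescence from relieved DAX1 repression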
Target sequence (P51843 207-470 limits assumed): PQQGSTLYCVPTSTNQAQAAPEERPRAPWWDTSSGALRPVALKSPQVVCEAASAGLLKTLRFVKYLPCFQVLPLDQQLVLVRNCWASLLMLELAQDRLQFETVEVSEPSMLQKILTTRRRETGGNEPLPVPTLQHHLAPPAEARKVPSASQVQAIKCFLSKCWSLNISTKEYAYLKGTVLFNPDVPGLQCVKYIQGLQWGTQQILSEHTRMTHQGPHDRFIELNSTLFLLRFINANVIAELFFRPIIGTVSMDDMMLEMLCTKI
AHR activator = activates the human aryl hydrocarbon receptor; P35869; activation, % at 5 µM; hit rate 2.5% among 320,000; AHR-responsive luciferase reporter cells, luminescence; in the data active = activation above about 47%
DAX1 inh-2 = blocks DAX1 repression of SF-1 activated StAR promoter; HEK293T StAR-luciferase reporter, SF-1/DAX-1 repression relief; inhibition, % at 6.8 µM; hit rate 1.1% among 370,000; AID 652010;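 active = inhibition above the mean over all tested compounds plus 3 SD, cut at about 3.6% in these data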;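 note: higher inhibition means more luminescence from relief of DAX-1 repression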
hgDAF12 agonist = hgDAF-12 agonism, primary luciferase screen. activation, % at 6.8 µM. AID 687014. hit rate 1.8% among 370,000. HEK293 GAL4-hgDAF12 UAS-luciferase reporter, agonist luminescence; normalized to butyrate control;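 active = activation above a cutoff set at the mean of all screened compounds plus 3 SD, cut at about 10% in these data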
hcDAF12 agonist = activates DAF-12 receptor from parasite H. contortus. activation, % at 6.8 µM. hit rate 1.4% among 370,000. HEK293 hcDAF-12 lit1-tk-luc reporter, luminescence; 0% DMSO, 100% Δ7-dafachronic acid;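 active = activation above the mean of all tested compounds plus 3 SD, cut at about 5.5% in these data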
Large screens that a line does not name were inactive.

CCn1nc(NC(=O)c2cccs2)c2cc3ccccc3nc21	AHR activator 48
Cc1ccc(-c2nc3cnccn3c2Nc2ccc3c(c2)OCO3)cc1	AHR activator 56
CC(C)n1cc(/C=C/c2cc[n+](C)cc2)c2ccccc21	none (no result: AHR activator)
S=c1nccc(-c2ccc3c(c2)CCO3)[nH]1	none
CC(C)Cc1ccc(CN2C(C(C)C)C(=O)N(Cc3cn(CCC4OCCO4)nn3)CCS2(=O)=O)cc1 (configuration not stated)	none (no result: DAX1 inh-1, AHR activator)
COCc1ccc(C(=O)NCC2(N3CCCCC3)CCCCC2)cc1	none
Cc1c(-c2nc(N)nc(Nc3ccccc3)n2)oc2ccccc12	hgDAF12 agonist 11
CCOC(=O)CNC(=O)CSc1nc(-c2ccccc2)ns1	none
Cc1oc(-c2cccc(Cl)c2)nc1CSc1nc2c(c(=O)[nH]1)CCC2	none (no result: ssDAF12 agonist, DAX1 inh-2, hgDAF12 agonist, hcDAF12 agonist)
COc1ccc(-c2c(C#Cc3ccc(N(C)C)cc3)c3ccccc3n2C)cc1	hcDAF12 agonist 5.8
CC1=C(C(=O)NC(C)CCc2ccccc2)C2(CCC(C)CC2)OC1=O (configuration not stated)	DAX1 inh-1 5.1
Cc1[nH]n(-c2ccccc2)c(=O)c1C(c1ccc(C(=O)O)cc1)c1c(C)[nH]n(-c2ccccc2)c1=O	ssDAF12 agonist 2.1
COC(=O)Cc1ccc2c3ccccc3n(C)c2c1	hcDAF12 agonist 5.8
CC(=O)Nc1ccc2nc(-c3cccn3C)[nH]c2c1	none
O=C(O)CCC(=O)Nc1ccccc1C(=O)N1CCN(c2ccc(Cl)cc2)CC1	DAX1 inh-1 6.8
CC1CC/C(=C\c2ccc3c(c2)OCO3)C(=O)/C1=C/c1ccc2c(c1)OCO2 (configuration not stated)	none
C/C(=N\Nc1ccc(F)cc1F)c1ccc(N2CCOCC2)cc1	none
Cc1ccnc(NC(=O)c2cccc(NS(=O)(=O)c3ccccc3C)c2)c1	none (no result: AHR activator)
COc1cc(CC(=O)Nc2ccc3nc(SC)sc3c2)cc(OC)c1OC	none
NC(=O)c1cc(S(=O)(=O)NCc2ccc(F)cc2)cs1	none
Cc1ccsc1C1Nc2ccccc2C(=O)N1O (configuration not stated)	none
O=C(CN1CCc2ccccc2C1)Nc1ccc(F)cc1	DAX1 inh-1 4.2 (no result: AHR activator)
Cc1cccc(-n2ncc3c(N4CCOCC4)ncnc32)c1	none
Cc1ccc(N(CCC#N)C(=O)CSc2nc3ccccc3c(=O)[nH]2)cc1	DAX1 inh-2 3.7
CCOC(=O)n1c(=O)n(Cc2ccc(OC)cc2)c2ccccc21	none
COc1ccc(NC(=O)c2oc3ccccc3c2NC(=O)C2CC2)cc1	AHR activator 72
Cc1ncsc1C(=O)N1N=C2/C(=C/c3ccccc3)CCCC2C1c1ccccc1 (configuration not stated)	none
Cc1nc2ccc(NC(=O)CCS(=O)(=O)c3ccccc3)cc2s1	DAX1 inh-1 5.2
O=C(NCc1ccccc1)C(c1cccnc1)N(C(=O)c1ccccn1)c1ccc(F)cc1 (configuration not stated)	none
c1ccc2c(c1)nc(N1CCOCC1)c1nnnn12	none
COc1ccc(OC)c(CCNC(=O)c2ccc(CS(=O)Cc3cccc(Cl)c3)o2)c1 (configuration not stated)	none
Oc1ccc(/C=N/n2c3ccccc3c3ccccc32)cc1	AHR activator 55
CC(=O)c1sc2c(c1N)c(=O)[nH]c(=O)n2-c1ccccc1	none
Cc1cccc2sc(NNC(=O)c3cc(=O)c4ccccc4o3)nc12	ssDAF12 agonist 1.4, AHR activator 67, hcDAF12 agonist 6.0
O=[N+]([O-])c1ccc(C2=Nc3cc(Cl)ccc3OC2)cc1	AHR activator 67.3
Cc1ccc2nc(NC(=S)NC(=O)c3ccco3)sc2c1	DAX1 inh-1 5.2, hgDAF12 agonist 12
NC(=O)C1CCN(C(=O)CCc2nc3ccccc3c(=O)[nH]2)CC1	none
CC(c1n[nH]c(=S)n1Cc1ccccc1)N(C)C (configuration not stated)	none
O=c1c2ccccc2[nH]c(=S)n1Cc1ccccc1	none
CCN(CC)c1ccc(NC(=O)c2ccco2)cc1	DAX1 inh-2 4.1, hgDAF12 agonist 13
Cc1cccc(C(=O)Nc2ccc3c(c2)ncn3C)c1	hgDAF12 agonist 11
NC(=O)c1ccccc1Nc1nc(NCCO)nc(N2CCCC2)n1	DAX1 inh-1 4.4
